Test results as given in PubChem BioAssay AID504832 (National Center for Advancing Translational Sciences (NCATS), 2011).
Hit rate of the full screen: of about 310,000 compounds, about 18,000 (5.8%) were called active. Another 22% or so got no clear call; they are omitted. What follows is part of a selection rich in actives, with near analogues and random picks from the rest. A number with no mark means an inactive call. The call rests on the fitted dose curve; in most records, active means well fitted inhibition curve with a large enough effect; inconclusive means small, poorly fitted or top-dose-only effect, or another doubt; inactive means no such curve, though single readings can be large or run the other way.

assay: Primary qHTS for delayed death inhibitors of the malarial parasite plastid, 48 hour incubation; settings: P. falciparum luciferase growth in erythrocytes; series mostly up to 28.7 µM; activity change, negative = inhibition: at the top concentration
Outline: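 Read-out is firefly luciferase luminescence from an integrated reporter in P. falciparum, so falling signal marks reduced parasite growth. Infected erythrocytes were at 2% hematocrit and 0.1% parasitemia (final) in Albumax-supplemented RPMI 1640.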
On the % scale 0 is the no-effect control and ±100 the full control effect; potency means the concentration at half of the fitted maximal effect.

Row | Structure (SMILES) | activity change, negative = inhibition [%] | Potency
1 | COC(=O)C1(O)CC(C(C)C)=NN1C(=O)c1ccc(Cl)cc1 (centres undefined) | -1.24 | 
2 | CCc1cccc(NC(=O)COC(=O)C2CCN(c3ccc(C(F)(F)F)cn3)CC2)c1 | 52.4 | 
3 | CC(C)(C)c1ccccc1NC(=O)CN1C(=O)NC2(CCCC2)C1=O | -0.115 | 
4 | COc1cccc(C2=CC(=O)C[C@H](c3ccc(F)cc3)C2)c1OC | 0 | 
5 | COc1ccc(C(=O)NCC(=O)N/N=C/c2ccc([N+](=O)[O-])o2)cc1OC |  | 6.57 µM (active)
6 | CC1=C(C/C=C(\C)CCCC(C)CCCC(C)CCCC(C)C)C(=O)c2ccccc2C1=O (centres undefined) |  | 10.7 µM (active)
7 | CCN(CC)CCCN=Cc1c(O)n(-c2ccc(C)cc2)c(=O)c2ccccc12 | -11.5 | 
8 | CC(c1ccccn1)N(C)C(=O)c1ccc2nc(Cc3cccc(Cl)c3)oc2c1 (centres undefined) | 14 | 
9 | COc1ccc(/C=N/OCc2ccccc2C#N)c(OC)c1 | 49.3 | 
10 | O=C(NCc1ccccc1CN1CCCC1)c1cccc(S(=O)(=O)Nc2ccc(F)cc2)c1 |  | 13.1 µM (active)
11 | CC1(C(=O)NNC(=S)NCC2CCCO2)CC1(Cl)Cl (centres undefined) | -1.58 | 
12 | CCN1CCN(c2c(Cl)cccc2NC(=O)c2ccc(Br)o2)CC1 | 0 | 
13 | NC(=O)c1ccc(Nc2ccc3nonc3c2[N+](=O)[O-])cc1 | 27.2 | 
14 | CCOc1ccccc1OCC(=O)Nc1ccccc1C(=O)NC1CC1 | 35.1 | 
15 | C[N+](C)(CCCCCC[N+](C)(C)CCCN1C(=O)c2cccc3cccc(c23)C1=O)CCCN1C(=O)c2cccc3cccc(c23)C1=O |  | 0.329 µM (active)
16 | COc1ccc(CCNC(=O)CN(C)S(=O)(=O)c2ccc3nc(C)sc3c2)cc1OC | -21.8 | 
17 | Cc1ccc(C)c(OCC(=O)NNC(=O)C2CCC2)c1 | 11 | 
18 | COc1ccc(-n2c(SCC(=O)OC(C)C)nnc2-c2ccccn2)cc1 | 1.41 | 
19 | COc1ccc(CCNC(=S)N2CCN(S(=O)(=O)c3ccc(Cl)cc3)CC2)cc1 | -0.768 | 
20 | O=C(COC(=O)c1cccc(Cl)c1)Nc1ccc2[nH]c(=O)[nH]c2c1 | -34.1 | 
21 | O=C(O)CSc1ccc(S(=O)(=O)N2CCCC2)cn1 | 5 | 
22 | CCOc1ccccc1N1CCN(C(=O)c2ccc3[nH]c(C)c(C)c3c2)CC1 | -8.07 | 
23 | C/C(=N\N(C)C)c1ccc(OCCOc2ccc([N+](=O)[O-])cc2)cc1 | 16.6 | 
24 | COc1cc(/C=N/NC(=O)Cc2ccccc2)cc(OC)c1OC | 6.42 | 
25 | Cc1ccc(S(=O)(=O)N(C)C)cc1NC(=O)CN1c2cccc3cccc(c23)S1(=O)=O |  | 13.1 µM (active)

Row | Structure (SMILES) | activity change, negative = inhibition [%] | Potency
26 | O=C(NCc1cccs1)C1CCN(S(=O)(=O)c2ccc(Cl)cc2)CC1 |  | 1.85 µM (active)
27 | COc1ccc(CNC(=O)CCN2C(=O)c3ccccc3C2=O)cc1 | -4.91 | 
28 | CC(C)n1ncc2c(C(=O)Nc3ccc(CC#N)cc3)cc(C3CC3)nc21 |  | 14.7 µM (active)
29 | CC(CCc1ccccc1)NC(=O)c1cnc(Cl)c(Cl)c1 (centres undefined) | 5.45 | 
30 | Cc1cc(C)c(-c2csc(NC(=O)CCCc3nc4ccccc4c(=O)[nH]3)n2)c(C)c1 |  | 0.131 µM (active)
31 | CCCN1CCN(C(=O)CCCNC(=O)c2ccc(Cl)cc2)CC1 | -0.322 | 
32 | CCCc1cc(-c2n[nH]c(=S)n2CC)c2ccccc2n1 |  | 1.31 µM (active)
33 | CCOC(=O)c1cccc(NC(=O)CN(c2ccc(C)cc2)S(=O)(=O)c2c(C)noc2C)c1 |  | 8.28 µM (active)
34 | COC(=O)C(C)Oc1ccc2c(c1)O/C(=C\c1cccc(Br)c1)C2=O (centres undefined) |  | 13.1 µM (active)
35 | O=C(O)c1ccccc1-c1ccccc1C(=O)NCc1cccnc1 | 4.09 | 
36 | O=C(NCc1ccccc1)C(c1ccco1)N(C(=O)c1csnn1)c1ccccc1F (centres undefined) | -3.21 | 
37 | COc1ccc(OC)c(NC(=O)c2sc3nc(C)cc(C)c3c2N)c1 | 2.23 | 
38 | COc1ccc(CCNC(=O)COc2ccc3c(c2)OCO3)cc1 | 8.33 | 
39 | Cc1ccc(NS(=O)(=O)c2ccc3c(c2)NC(=O)CO3)cc1 | 16.8 | 
40 | c1ccc(C2CCC(N3CCC(N4CCCCC4)CC3)CC2)cc1 (centres undefined) |  | 10.4 µM (active)
41 | Cc1[nH]c(C)c(S(=O)(=O)N2CCN(c3cccc(C(F)(F)F)c3)CC2)c1C(=O)N1CCCC1 | 0.0799 | 
42 | COc1cc(F)c(C2=CC(=O)CC(C)(C)C2)cc1F | 28.7 | 
43 | COc1ccc(C2/C(=C(/O)c3ccccc3)C(=O)C(=O)N2C)c(OC)c1 (centres undefined) | 9.99 | 
44 | Clc1ncn(CCOc2ccccc2)c1Cl | 8.95 | 
45 | O=C(CCN1C(=O)[C@@H]2Cc3ccccc3CN2C1=O)NCCc1ccccc1 | 0.996 | 
46 | COc1cccc(N(CC(=O)NC2CCCC2)C(=O)CCCC(=O)Nc2ccccn2)c1 | -5.82 | 
47 | COc1cc(C(=O)NCc2nnc(SCC(=O)c3ccc(Cl)cc3)o2)cc(OC)c1OC | 7.45 | 
48 | O=C1CC(c2cccc(Br)c2)C2=C(CCCC2=O)N1 (centres undefined) | 5.31 | 
49 | COc1ccc(-c2noc(CCCC(=O)NC3CCCC3)n2)cc1OC | -19 | 
